We go through 35 compounds from PubChem BioAssay (NCATS).

Test [1] has as its target Cytochrome P450 2C19 (Homo sapiens) (UniProt P33261). The test can be described thus: qHTS Assay for Inhibitors and Substrates of Cytochrome P450 2C19 (AID 899). Note: nearly all actives have a fitted effect of over 60% in size. Note: potency is the fitted concentration of half-maximal effect. In outline:
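In 50mM KPO4, the reaction held 5nM enzyme and KM-level (10uM) Luciferin-H EGE; it ran 60 min at 37C after NADPH regeneration and a 10 min compound preincubation. Luminescence values were scaled to 57uM ketoconazole as complete inhibition.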
(qHTS replaces the single test concentration by a dilution series.)

Test [2] deals with DNA dC->dU-editing enzyme APOBEC-3G (Homo sapiens) (UniProt Q9HC16). The test can be described thus: qHTS for inhibitors of Vif-A3G interactions: Validation (AID 588379). The essentials: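 HeLa cells stably expressing Vif and A3G-eYFP, 700 cells/well, incubated overnight at 37 deg C, then exposed to compound overnight at 37 deg C. Inhibition of Vif-mediated degradation read as increased yellow fluorescence (Ex 488/Em 500-530) by laser-scanning cytometry.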
Chain of DNA dC->dU-editing enzyme APOBEC-3G (Homo sapiens) (Q9HC16 whole entry, looked up): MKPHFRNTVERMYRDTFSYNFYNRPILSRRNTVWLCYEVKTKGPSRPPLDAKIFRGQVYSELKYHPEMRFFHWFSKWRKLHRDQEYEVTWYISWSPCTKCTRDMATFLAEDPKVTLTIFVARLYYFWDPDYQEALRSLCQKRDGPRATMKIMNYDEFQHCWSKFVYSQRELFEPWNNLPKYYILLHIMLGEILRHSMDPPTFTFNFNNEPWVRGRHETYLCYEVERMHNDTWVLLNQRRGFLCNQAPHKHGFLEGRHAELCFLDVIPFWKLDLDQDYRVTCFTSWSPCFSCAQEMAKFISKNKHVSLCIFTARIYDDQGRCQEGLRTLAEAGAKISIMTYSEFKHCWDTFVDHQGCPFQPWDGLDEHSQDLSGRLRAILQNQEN

Test [3] can be described thus: Primary qHTS for small molecule stabilizers of the endoplasmic reticulum resident proteome: Secreted ER Calcium Modulated Protein (SERCaMP) assay (AID 1508630). The essentials: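 GLuc-SERCaMP-expressing SH-SY5Y cells, pretreated 16 h with compound, are challenged with thapsigargin to empty ER calcium stores; after 4 h, coelenterazine is added directly to the medium and luminescence is imaged.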

Test [4] has as its target Cytochrome P450 2D6 (Homo sapiens) (UniProt P10635). Put plainly: qHTS Assay for Inhibitors and Substrates of Cytochrome P450 2D6 (AID 891). Note: nearly all actives have a fitted effect of over 60% in size. Note: potency is the fitted concentration of half-maximal effect. The essentials: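 Human CYP2D6 (5 nM) with 30 uM Luciferin-ME EGE (at Km) in 100 mM KPO4, compound preincubated 10 min, then NADPH regeneration system for 60 min at room temperature. Luciferin read by luminescence; normalized to 1.43 uM quinidine.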

For test [5], the target named is Dual specificity protein kinase CLK4 (Homo sapiens) (UniProt Q9HAZ1). The test can be described thus: qHTS Assay for Inhibitors of CDC-like Kinase 4 (ADP-Glo Assay) (AID 1771). Note: nearly all actives have a fitted effect of over 70% in size. Note: potency is the fitted concentration of half-maximal effect. The essentials: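 Clk4 (25 nM) was incubated 1 hr at room temperature with 100 uM RS repeat peptide and 1 uM ATP in buffer with 2 mM MgCl2, 0.5 mM EGTA, 2.5 mM DTT. ADP formed was quantified by ADP-Glo luminescence.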
Chain of Dual specificity protein kinase CLK4 (Homo sapiens) (Q9HAZ1 whole entry, looked up): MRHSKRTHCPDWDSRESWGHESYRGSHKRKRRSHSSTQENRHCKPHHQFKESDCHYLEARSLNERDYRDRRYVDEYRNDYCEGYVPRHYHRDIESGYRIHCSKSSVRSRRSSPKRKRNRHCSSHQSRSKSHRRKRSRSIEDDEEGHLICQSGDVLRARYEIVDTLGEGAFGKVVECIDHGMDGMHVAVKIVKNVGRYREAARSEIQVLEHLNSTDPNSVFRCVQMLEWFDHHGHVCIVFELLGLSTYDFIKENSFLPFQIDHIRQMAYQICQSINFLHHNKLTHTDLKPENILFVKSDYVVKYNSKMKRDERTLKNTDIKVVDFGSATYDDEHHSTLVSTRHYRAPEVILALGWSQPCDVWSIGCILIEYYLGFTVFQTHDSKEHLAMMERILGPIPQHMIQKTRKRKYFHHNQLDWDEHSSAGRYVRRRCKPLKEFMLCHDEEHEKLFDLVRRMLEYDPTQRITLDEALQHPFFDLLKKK

For test [6] the target is unchanged. The test can be described thus: qHTS Assay for Inhibitors of CDC-like Kinase 4 (ADP-FP Assay) (AID 1795). Note: nearly all actives have a fitted effect of over 60% in size. Note: potency is the fitted concentration of half-maximal effect. In outline:
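Recombinant human Clk4 (6.25 nM) phosphorylated RS repeat peptide (100 uM) with 1 uM ATP in Tris pH 7.5/MgCl2/EGTA/DTT/Triton buffer for one hour. ADP was quantified by Transcreener competitive fluorescence polarization against an ADP calibration curve.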

Values without a mark were called inactive. Inconclusive results are not listed. Activity calls are given as the source filed them. Calls come from the whole dose curve; as a rule, active = well fitted curve in the direction sought with a large enough effect; inconclusive = small, poorly fitted or top-dose-only effect, or another doubt; inactive = no such curve, though single readings can be large; an effect the other way counts as inactive or inconclusive. Starred links: 1 amine or outer side, 2 acyl side, 3 side chain; linkers in the order of their positions; H or OH if unused. Positions of bridges follow the written chain, without caps; N, C: chain ends. Non-standard residues stand in square brackets, D forms with d. Residues, ends and D or L forms follow the SMILES beside them. *: point of attachment. X4 = NC1=N[C@@H](O)C[C@H]([C@H](N[*:1])C(=O)[*:2])N1; ΔAla(3-NHCONH2) = NC(=O)NC=C(N)C(=O)O; β3hOrn = NCCC[C@H](N)CC(=O)*; Dap = NC[C@H](N)C(=O)O

Chain of Cytochrome P450 2C19 (Homo sapiens) (P33261 whole entry, looked up): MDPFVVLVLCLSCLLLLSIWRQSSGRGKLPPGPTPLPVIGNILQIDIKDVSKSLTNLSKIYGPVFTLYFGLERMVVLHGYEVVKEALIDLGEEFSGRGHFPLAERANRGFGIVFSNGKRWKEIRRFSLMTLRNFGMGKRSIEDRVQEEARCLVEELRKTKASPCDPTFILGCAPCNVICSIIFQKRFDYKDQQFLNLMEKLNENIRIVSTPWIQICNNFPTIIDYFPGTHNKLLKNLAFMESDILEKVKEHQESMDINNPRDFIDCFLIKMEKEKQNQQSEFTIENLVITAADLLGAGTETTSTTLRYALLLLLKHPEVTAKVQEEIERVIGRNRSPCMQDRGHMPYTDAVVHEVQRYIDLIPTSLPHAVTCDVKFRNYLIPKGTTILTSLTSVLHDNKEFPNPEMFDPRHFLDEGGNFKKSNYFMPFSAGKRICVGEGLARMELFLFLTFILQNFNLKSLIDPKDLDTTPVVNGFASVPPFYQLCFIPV
Chain of Cytochrome P450 2D6 (Homo sapiens) (P10635 whole entry, looked up): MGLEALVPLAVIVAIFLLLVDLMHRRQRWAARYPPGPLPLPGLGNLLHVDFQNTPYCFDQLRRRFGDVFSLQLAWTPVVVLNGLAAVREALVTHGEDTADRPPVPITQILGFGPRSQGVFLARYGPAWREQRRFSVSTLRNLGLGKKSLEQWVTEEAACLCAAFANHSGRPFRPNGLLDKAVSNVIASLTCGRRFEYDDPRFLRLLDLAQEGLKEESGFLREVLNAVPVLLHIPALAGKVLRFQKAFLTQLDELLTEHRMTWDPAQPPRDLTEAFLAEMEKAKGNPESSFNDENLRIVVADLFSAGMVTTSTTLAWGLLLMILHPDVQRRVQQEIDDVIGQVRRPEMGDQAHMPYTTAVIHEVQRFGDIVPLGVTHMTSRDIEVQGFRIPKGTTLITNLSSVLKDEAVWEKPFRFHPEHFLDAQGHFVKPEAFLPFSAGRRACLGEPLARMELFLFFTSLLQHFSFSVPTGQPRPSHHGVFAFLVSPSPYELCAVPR

Take `CCCCCCCNS(=O)(=O)c1cccc2c(Cl)cccc12`: the Potency in test [1] is 126 nM (active). Further, the outcome in test [2] and in test [3] was inactive.
With `C/C(=C\COc1cc(=O)[nH]c2ccccc12)CCC(O)C(C)(C)O` (stereo unspecified), the outcome in test [2] and in test [3] was inactive.
As for `N[C@H](Cn1ccc(=O)c(O)c1)C(=O)O`, in test [2], the compound was called inactive.
For the compound `C=CCNC(=O)c1cc([N+](=O)[O-])cc2c(=O)[nH]c(Nc3ccc(Cl)c(Cl)c3)nc12`, the result in test [3] was inactive.
Consider `O=[N+]([O-])c1cccc2c[nH]nc12`, for which the call in test [2] and in test [3] was inactive.
With `CC(C)(C)c1cc(C(=O)/C=C/c2ccc(C(=O)O)cc2)cc(C(C)(C)C)c1`, in test [3], the result was inactive.
Consider `COc1ccc2[nH]cc(CCNc3nc(-c4ccc(C(=O)N(C)C)cc4)nc4ccccc34)c2c1`, for which, in test [1], the Potency was 3160 nM (active). Besides, in test [3], the outcome was inactive.
Consider `CN=C1N[C@H](c2ccccc2)N(c2ccccc2)S1`, for which the compound was called inactive in test [2] and in test [3].
For the compound `N#Cc1cccc(NC(=O)N2CC[C@@]3(CCCN(C(=O)c4cccc(F)c4)C3)C2)c1`, the result in test [3] was inactive.
For `Cc1[nH]ccc2c1[nH]c1cc(=O)ccc12`, in test [2], the outcome was inactive.
On to `O=C(CCCc1ccc(-c2ccccc2F)cc1)Nc1ccc(O)cc1`, for which the outcome in test [3] was inactive.
Regarding `COc1ccc2[nH]cc(CCNc3ncnc4ccc(-c5ccc6c(c5)OCO6)cc34)c2c1`, the Potency in test [4] was 2510 nM (active); in test [1], 1580 nM (active); in test [5], 282 nM (active); in test [6], 70.8 nM (active).
On to `O=C(c1csnn1)N1CCC2(CCCN(c3ccc(-c4ccccc4)cc3)C2)CC1`, for which, in test [3], the outcome was inactive.
For the compound `N#CCCn1c(=O)c(-c2ccc(F)cc2)nc2cnc(Oc3cccc(Cl)c3)nc21`, in test [3], the outcome was inactive.
Consider `CCCNC(=O)N1N=C(c2ccc(N)cc2)c2cc3c(cc2[C@H]1C)OCO3`, for which the call in test [2] and in test [3] was inactive.
Turning to `Cn1cccc1C(=O)N1CCC2(CCCN(c3ccncc3)C2)CC1`, in test [3], the result was inactive.
Turning to `COc1cccc(-c2cc(NCCc3c[nH]c4ccc(OC)cc34)ncn2)c1`, the figures for the Potency in test [1] and in test [5] were 501 nM (active) and 12600 nM (active), respectively.
Take `COc1ccc2[nH]cc(CCNc3ncnc4ccc(-c5ccccc5C#N)cc34)c2c1`: the Potency in test [4] was 7940 nM (active); in test [1] it was 2000 nM (active).
Regarding `CC(C)CN1CCCC2(CCN(C(=O)c3ccco3)CC2)C1`, the outcome in test [3] was inactive.
On to `Cc1cc(C)c(S(=O)(=O)Nc2ccccc2C(F)(F)F)c(C)c1`, for which, in test [4], the Potency is 6310 nM (active). In addition, the compound was called inactive in test [2] and in test [3].
Take `CN(Cc1ccco1)c1ncnc2ccc(-c3ccc4c(c3)OCO4)cc12`: the Potency in test [4] was 1580 nM (active); in test [1], 631 nM (active).
On to `COc1cccc(Nc2ncc3nc(-c4ccc(Cl)cc4)c(=O)n(CCC#N)c3n2)c1`, for which the outcome in test [3] was inactive.
Regarding `NCCC[C@H](N)CC(=O)N[C@H]1CNC(=O)[C@H]([C@H]2C[C@H](O)N=C(N)N2)NC(=O)C(=CNC(N)=O)NC(=O)[C@H](CO)NC(=O)[C@H](CO)NC1=O` (β3hOrn-[Dap]SS[ΔAla(3-NHCONH2)][X4]; lactam 1-C), the outcome in test [3] was inactive.
In the case of `CC[C@@H]1Cn2c(c3nc(-c4ccccc4)nc-3n(C)c2=O)N1`, in test [3], the outcome was inactive.
Regarding `COc1cc2c(cc1OC)C(=O)Cc1ccc3c(c1CN(C)CC2)OCO3`, the Potency in test [4] was 25.1 nM (active); in test [1] it was 10000 nM (active). For the same compound, the compound was classed as inactive in test [2] and in test [3].
For the compound `CCCC[P+](CCCC)(CCCC)Cc1ccc(NC(=O)[C@@H](Cc2ccc3ccccc3c2)NC(=NC2CCCCC2)NC2CCCCC2)cc1`, the compound was called inactive in test [2] and in test [3].
Consider `COc1ccccc1CNc1ncnc2ccc(-c3cccnc3)cc12`, for which the Potency in test [4] is 5010 nM (active).
As to `O=c1cc(-c2ccc(O)c(O)c2)oc2cc(OC3OC(CO)C(O)C(O)C3O)cc(O)c12` (stereo unspecified), the call in test [2] was inactive.
For the compound `Cc1ccccc1-c1ccc2ncnc(N(C)Cc3ccco3)c2c1`, the Potency in test [5] is 14100 nM (active); in test [6] it was 12600 nM (active).
As for `COc1cccc(-c2nc(Nc3ccncc3)c3ccccc3n2)c1`, the Potency in test [1] was 3160 nM (active).
With `COc1cccc(-c2cncnc2NCc2ccc(OC)cc2OC)c1`, the Potency is 7940 nM (active) in test [4] and 1260 nM (active) in test [1].
As to `COc1c(-c2ccc(O)c(O)c2)oc2cc(O)cc(O)c2c1=O`, the Potency result in test [4] and in test [1] was “inactive” throughout. The result in test [2] was inactive.
For the compound `COc1ccc2c(c1)[C@@]1(C)CCC[C@](C)(CO)C1CC2` (stereo partly specified), in test [2], the call was inactive.
As to `COc1ccc(-c2nc3cnc(OC)nc3n(-c3ccc(OC)cc3)c2=O)cc1`, the Potency entry in test [5] and in test [6] was “inactive” in each case.
With `COc1cc2c3cc1Oc1c(OC)c(OC)cc4c1[C@@H](Cc1ccc(O)c(c1)Oc1ccc(cc1)C[C@@H]3N(C)CC2)N(C)CC4`, the Potency result in test [4] and in test [1] was “inactive” throughout. For the same compound, the call in test [2] was inactive.
